Our source for the inhibition values is PubChem BioAssay AID624416 (The Scripps Research Institute Molecular Screening Center, 2012).

For orientation: inhibition means the relative decrease from the control value, in per cent.

In all, about 360,000 compounds went through this assay and about 1,500 (0.42%) were called active. Rule as the data show it: active = inhibition above about 8.5%; inactive = the rest. For the sample, actives were picked, then their nearest neighbours and some compounds at random.

This experiment has as its system HIV-1 gp120 / PG9 antibody interaction. Briefly: binders of HIV-1 gp120 antibody PG9, primary screen, biochemical, TR-FRET (AID 624416). The note with it: TR-FRET gp120-PG9 antibody binding; at 6.7 µM; hits give high values. For orientation: Time-resolved FRET reads energy transfer from a long-lived donor to a nearby acceptor.
For `CCNc1nc2[nH]c(=O)c3c(c2s1)OC(N)=C(C#N)C3c1cccs1` (stereo not given), the inhibition is -1.83% (inactive). As to `CN1CCN(Cc2ccccc2C(F)(F)F)CC1`, the inhibition is 1.87% (inactive). As to `Cc1cc2ccccn2c1C(C[N+](=O)[O-])c1c(F)cccc1Cl` (stereo not given), the inhibition is 1.04% (inactive). The figure for `CCN(CC)C(=O)c1ccc(NC(=O)c2sccc2-c2ccccc2)cc1` is 9.48% (active); for `CCN(CC)C(=O)c1ccc(NC(=O)c2cc(-n3cnnc3)ccc2Cl)cc1` it is -0.62% (inactive).

On to `CC(=O)Nc1ccc(C(=O)C(Cc2ccccc2)N(C)C)cc1` (stereo not given), for which the inhibition is -2.82% (inactive).

With `COc1ccc(C2C=C(C)Oc3c2c(=O)oc2ccccc32)cc1OC` (stereo not given), the inhibition was 0.19% (inactive).

Turning to `N#CC1=C(N)Oc2c(c(=O)oc3ccccc23)C1c1ccccc1OC(=O)c1cccs1` (stereo not given), the inhibition is 11% (active).

As to `C[C@]12CCCCC1=CC(=O)C1C2CC[C@@]2(C)C1C[C@@H](F)[C@@H]2O` (stereo not given in full), the inhibition is 0.27% (inactive). Regarding `O=C1NC(=O)C(CCc2ccccn2)(Cc2cccc(Cl)c2Cl)C(=O)N1c1ccc(Br)cc1` (stereo not given), the inhibition was -0.96% (inactive).
